# ± gives the standard deviation of the averaged measurements. Of roughly 6,200 targets only a part is listed; those with the largest changes were picked by preference.
# Compound: Nc1ncnc2c1ncn2[C@@H]1O[C@H](COP(=O)(O)OP(=O)(O)NP(=O)(O)O)[C@@H](O)[C@H]1O [adenylyl imidodiphosphate]
# Assay: NP40-soluble protein abundance relative to vehicle (solubility fold change) (ratio); higher = more soluble protein in presence of AMP-PNP
# In short: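 In three independent experiments, Jurkat crude lysate made by Dounce homogenisation was treated for 10 min at room temperature and then 3 min at 37 °C with eight concentrations ranging from 0.1 to 10 mM. It was then solubilised with 0.8% NP40 plus benzonase for 60 min at 4 °C and ultracentrifuged. The supernatant was TMT-labelled for LC-MS/MS, and each value is the fold change against the detergent-processed vehicle for the same replicate, using vsn-normalised intensities.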
# Chain of UniProt Q5EBL8 (Q5EBL8 whole entry): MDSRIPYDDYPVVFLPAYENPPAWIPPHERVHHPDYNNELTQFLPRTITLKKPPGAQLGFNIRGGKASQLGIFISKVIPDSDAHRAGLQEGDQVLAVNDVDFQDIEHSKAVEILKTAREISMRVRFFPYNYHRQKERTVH
# Chain of UniProt Q15459 (Q15459 whole entry): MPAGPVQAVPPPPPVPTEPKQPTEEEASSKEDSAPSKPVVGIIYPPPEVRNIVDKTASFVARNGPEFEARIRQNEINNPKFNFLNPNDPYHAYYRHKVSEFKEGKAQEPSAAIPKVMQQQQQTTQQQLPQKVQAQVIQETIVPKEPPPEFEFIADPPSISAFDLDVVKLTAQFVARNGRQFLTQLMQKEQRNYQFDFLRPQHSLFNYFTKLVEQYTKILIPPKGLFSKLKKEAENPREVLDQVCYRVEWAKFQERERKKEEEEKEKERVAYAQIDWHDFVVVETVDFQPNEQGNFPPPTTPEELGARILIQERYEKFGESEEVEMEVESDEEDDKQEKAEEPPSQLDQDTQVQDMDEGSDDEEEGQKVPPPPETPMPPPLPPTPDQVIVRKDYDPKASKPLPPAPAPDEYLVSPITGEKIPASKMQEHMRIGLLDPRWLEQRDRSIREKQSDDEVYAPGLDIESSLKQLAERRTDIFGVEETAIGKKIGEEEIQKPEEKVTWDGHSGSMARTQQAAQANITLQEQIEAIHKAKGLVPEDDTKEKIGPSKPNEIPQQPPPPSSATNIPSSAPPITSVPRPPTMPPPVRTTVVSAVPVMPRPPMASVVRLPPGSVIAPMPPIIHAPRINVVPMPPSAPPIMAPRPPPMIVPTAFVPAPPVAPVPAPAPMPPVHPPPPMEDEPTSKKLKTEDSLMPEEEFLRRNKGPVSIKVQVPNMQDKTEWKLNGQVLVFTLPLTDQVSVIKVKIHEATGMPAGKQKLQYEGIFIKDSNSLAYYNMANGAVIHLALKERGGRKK
# Chain of UniProt Q8WUB8 (Q8WUB8 whole entry, one chain of several): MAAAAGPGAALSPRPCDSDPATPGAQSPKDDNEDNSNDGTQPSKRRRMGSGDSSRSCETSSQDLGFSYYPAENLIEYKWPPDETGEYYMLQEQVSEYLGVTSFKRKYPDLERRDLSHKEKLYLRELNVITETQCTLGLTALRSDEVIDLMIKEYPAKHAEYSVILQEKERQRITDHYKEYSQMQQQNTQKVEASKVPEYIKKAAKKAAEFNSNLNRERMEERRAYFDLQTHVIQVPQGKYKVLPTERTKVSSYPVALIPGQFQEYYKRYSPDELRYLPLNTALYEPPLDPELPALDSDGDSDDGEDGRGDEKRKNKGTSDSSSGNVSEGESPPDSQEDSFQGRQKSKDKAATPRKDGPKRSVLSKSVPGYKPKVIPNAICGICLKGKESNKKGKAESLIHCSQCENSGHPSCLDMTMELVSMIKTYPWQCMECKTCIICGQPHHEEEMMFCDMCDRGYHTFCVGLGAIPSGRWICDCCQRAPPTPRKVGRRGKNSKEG
# Chain of UniProt Q7L5N7 (Q7L5N7 whole entry, one chain of several): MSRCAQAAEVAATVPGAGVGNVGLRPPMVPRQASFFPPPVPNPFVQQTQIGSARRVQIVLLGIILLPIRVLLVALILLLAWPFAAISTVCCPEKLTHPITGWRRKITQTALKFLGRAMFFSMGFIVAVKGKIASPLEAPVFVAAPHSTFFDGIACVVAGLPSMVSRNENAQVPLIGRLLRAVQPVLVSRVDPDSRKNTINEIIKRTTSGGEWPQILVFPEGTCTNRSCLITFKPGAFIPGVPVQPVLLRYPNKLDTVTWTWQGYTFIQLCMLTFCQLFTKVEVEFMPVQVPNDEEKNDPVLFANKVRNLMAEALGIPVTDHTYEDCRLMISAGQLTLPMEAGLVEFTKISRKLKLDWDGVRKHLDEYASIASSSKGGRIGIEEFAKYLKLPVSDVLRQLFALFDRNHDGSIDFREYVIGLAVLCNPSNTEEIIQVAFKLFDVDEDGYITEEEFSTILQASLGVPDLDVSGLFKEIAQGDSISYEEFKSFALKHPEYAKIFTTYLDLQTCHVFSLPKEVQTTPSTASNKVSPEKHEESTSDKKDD
# Chain of UniProt Q8IXI1 (Q8IXI1 whole entry, looked up): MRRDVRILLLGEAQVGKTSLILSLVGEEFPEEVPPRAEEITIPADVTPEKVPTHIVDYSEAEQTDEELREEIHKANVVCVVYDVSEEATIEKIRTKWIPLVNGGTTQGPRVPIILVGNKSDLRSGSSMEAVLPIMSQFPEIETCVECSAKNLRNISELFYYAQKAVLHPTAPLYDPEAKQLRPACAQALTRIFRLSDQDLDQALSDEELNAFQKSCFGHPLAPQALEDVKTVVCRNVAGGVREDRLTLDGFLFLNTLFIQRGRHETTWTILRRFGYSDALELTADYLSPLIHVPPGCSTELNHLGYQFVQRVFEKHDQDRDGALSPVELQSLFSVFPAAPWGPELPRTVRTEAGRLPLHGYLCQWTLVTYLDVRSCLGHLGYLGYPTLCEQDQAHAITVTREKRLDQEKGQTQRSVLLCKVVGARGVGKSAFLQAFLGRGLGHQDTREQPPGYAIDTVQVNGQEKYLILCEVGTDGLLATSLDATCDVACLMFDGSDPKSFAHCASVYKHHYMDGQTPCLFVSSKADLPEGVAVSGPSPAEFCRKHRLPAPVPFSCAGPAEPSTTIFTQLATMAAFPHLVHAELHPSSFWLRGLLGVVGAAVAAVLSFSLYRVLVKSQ
# Chain of UniProt Q969Z0 (Q969Z0 whole entry): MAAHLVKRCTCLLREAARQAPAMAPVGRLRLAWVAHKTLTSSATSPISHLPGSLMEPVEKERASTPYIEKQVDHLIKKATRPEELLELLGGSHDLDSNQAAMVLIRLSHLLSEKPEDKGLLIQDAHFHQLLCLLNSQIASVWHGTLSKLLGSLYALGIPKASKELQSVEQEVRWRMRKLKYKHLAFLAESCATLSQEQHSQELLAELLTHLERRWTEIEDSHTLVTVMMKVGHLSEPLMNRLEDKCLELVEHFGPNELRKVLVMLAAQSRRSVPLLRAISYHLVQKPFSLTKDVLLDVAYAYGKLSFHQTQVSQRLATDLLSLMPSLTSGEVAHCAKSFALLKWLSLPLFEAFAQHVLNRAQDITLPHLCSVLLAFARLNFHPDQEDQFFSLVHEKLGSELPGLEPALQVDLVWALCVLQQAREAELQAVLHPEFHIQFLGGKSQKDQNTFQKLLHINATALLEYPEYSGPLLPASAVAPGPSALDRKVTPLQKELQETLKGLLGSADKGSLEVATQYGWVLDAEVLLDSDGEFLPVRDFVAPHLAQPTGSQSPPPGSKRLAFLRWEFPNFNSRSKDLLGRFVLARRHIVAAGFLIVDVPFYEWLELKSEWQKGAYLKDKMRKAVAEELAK
# Chain of UniProt Q13541 (Q13541 whole entry): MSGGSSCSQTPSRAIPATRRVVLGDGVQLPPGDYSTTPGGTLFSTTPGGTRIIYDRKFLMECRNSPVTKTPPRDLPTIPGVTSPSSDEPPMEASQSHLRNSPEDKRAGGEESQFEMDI
# Chain of UniProt Q7Z7K6 (Q7Z7K6 whole entry): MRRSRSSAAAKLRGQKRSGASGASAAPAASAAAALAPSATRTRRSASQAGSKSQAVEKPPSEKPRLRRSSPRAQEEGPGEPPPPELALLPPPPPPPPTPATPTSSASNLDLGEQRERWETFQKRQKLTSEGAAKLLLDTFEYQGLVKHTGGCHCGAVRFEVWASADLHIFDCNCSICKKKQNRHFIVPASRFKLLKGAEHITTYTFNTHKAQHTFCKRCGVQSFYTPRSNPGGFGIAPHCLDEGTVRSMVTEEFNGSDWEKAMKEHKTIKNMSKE
# Chain of UniProt Q15006 (Q15006 whole entry): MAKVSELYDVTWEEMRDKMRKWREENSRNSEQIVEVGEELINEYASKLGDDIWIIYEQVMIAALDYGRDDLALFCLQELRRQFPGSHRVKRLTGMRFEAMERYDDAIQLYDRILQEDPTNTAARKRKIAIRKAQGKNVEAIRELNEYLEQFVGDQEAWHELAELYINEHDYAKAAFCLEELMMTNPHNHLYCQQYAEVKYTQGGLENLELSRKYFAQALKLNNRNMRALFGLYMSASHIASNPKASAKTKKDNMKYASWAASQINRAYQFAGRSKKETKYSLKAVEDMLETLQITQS
# Chain of UniProt Q7L5Y1 (Q7L5Y1 whole entry): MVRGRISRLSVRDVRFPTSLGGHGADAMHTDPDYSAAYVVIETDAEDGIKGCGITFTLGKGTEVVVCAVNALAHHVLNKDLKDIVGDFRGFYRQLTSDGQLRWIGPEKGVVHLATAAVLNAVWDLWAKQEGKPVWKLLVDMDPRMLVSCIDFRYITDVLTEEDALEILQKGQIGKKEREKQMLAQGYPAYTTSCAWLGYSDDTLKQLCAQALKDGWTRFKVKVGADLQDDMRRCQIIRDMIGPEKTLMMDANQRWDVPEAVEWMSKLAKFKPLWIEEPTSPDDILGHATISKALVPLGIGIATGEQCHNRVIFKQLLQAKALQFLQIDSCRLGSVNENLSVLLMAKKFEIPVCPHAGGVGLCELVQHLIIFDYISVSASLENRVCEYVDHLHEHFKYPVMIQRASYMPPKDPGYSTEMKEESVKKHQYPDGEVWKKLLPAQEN
# Chain of UniProt Q969F1 (Q969F1 whole entry): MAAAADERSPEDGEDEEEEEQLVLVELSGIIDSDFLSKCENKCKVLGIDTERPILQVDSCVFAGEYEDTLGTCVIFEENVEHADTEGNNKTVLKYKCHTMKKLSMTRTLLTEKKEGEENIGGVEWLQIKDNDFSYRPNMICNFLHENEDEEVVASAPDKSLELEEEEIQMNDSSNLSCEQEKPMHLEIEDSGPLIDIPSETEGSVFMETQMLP
# Chain of UniProt Q8WZ82 (Q8WZ82 whole entry): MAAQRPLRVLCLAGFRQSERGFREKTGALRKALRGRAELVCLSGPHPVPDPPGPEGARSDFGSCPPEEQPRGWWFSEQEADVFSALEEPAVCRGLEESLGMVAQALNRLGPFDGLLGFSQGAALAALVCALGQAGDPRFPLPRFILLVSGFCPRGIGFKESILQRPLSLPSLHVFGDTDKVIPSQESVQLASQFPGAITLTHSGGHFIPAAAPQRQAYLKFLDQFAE
Target,NP40-soluble protein abundance (concentration: 1mM),NP40-soluble protein abundance (concentration: 2mM),NP40-soluble protein abundance (concentration: 4mM),NP40-soluble protein abundance (concentration: 6mM),NP40-soluble protein abundance (concentration: 8mM),NP40-soluble protein abundance (concentration: 10mM)
UniProt Q92576|Q92576-2,1.046 ± 0.0099,1.09 ± 0.048,1.08 ± 0.008,1.08 ± 0.07,1.09 ± 0.04,1.11 ± 0.046
UniProt Q86YS7,0.973 ± 0.015,0.97 ± 0.016,0.982 ± 0.017,0.942 ± 0.012,0.919 ± 0.015,0.948 ± 0.018
PPWD1 (UniProt Q96BP3),0.984 ± 0.013,0.933 ± 0.087,1 ± 0.06,1.01 ± 0.037,1.04 ± 0.042,1.02 ± 0.036
UniProt Q15223,1.01 ± 0.026,1.028 ± 0.0082,1.011 ± 0.0089,1.01 ± 0.011,0.997 ± 0.023,1.01 ± 0.028
UniProt Q15599|Q15599-2,1.01 ± 0.046,1.05 ± 0.042,1.04 ± 0.035,1.05 ± 0.038,1.04 ± 0.038,1.03 ± 0.045
UniProt Q86W42|Q86W42-2,1.17 ± 0.087,1.25 ± 0.065,1.36 ± 0.11,1.49 ± 0.1,1.65 ± 0.18,1.67 ± 0.27
ITPK1 (UniProt Q13572),1.019 ± 0.0014,1.035 ± 0.0039,1.01 ± 0.014,0.992 ± 0.025,1.02 ± 0.04,0.9738 ± 0.0084
NUP210 (UniProt Q8TEM1),0.992 ± 0.025,0.952 ± 0.025,0.975 ± 0.021,0.972 ± 0.037,1.01 ± 0.029,0.986 ± 0.044
UniProt Q92804|Q92804-2,1.07 ± 0.15,1.15 ± 0.031,1.19 ± 0.17,1.27 ± 0.21,1.32 ± 0.13,1.54 ± 0.23
UniProt Q6IAA8|F5GX19|F5H3Y3|F5H479|H0YFI1,1.02 ± 0.025,1.04 ± 0.028,1.04 ± 0.047,0.992 ± 0.051,0.975 ± 0.017,0.966 ± 0.035
PRPF8 (UniProt Q6P2Q9),0.989 ± 0.039,0.892 ± 0.15,0.979 ± 0.085,0.966 ± 0.098,1.05 ± 0.13,1.02 ± 0.16
UniProt Q5T3F8|H3BLW6,1 ± 0.052,1.06 ± 0.1,1.01 ± 0.038,1.01 ± 0.019,0.985 ± 0.042,1.01 ± 0.049
ANKRD13A (UniProt Q8IZ07),0.985 ± 0.017,0.981 ± 0.013,1.04 ± 0.029,1.06 ± 0.061,1.04 ± 0.03,1.08 ± 0.047
UniProt Q5F1R6|Q5F1R6-3,1.044 ± 0.0025,1.12 ± 0.041,1.123 ± 0.0067,1.11 ± 0.066,1.09 ± 0.019,1.11 ± 0.035
UniProt Q7L5N7|A0A087X0A3|Q7L5N7-2,0.987 ± 0.031,0.966 ± 0.051,0.979 ± 0.037,0.99 ± 0.035,0.985 ± 0.028,1.01 ± 0.036
UniProt Q8IXQ5|Q8IXQ5-2|Q8IXQ5-5,0.984 ± 0.042,0.979 ± 0.018,0.974 ± 0.029,0.9744 ± 0.0094,0.983 ± 0.044,0.9769 ± 0.0044
GALNT6 (UniProt Q8NCL4),1.005 ± 0.0084,0.9987 ± 0.0047,0.967 ± 0.011,1 ± 0.024,0.9866 ± 0.0025,1 ± 0.015
UniProt Q8WZA9,1.03 ± 0.023,1.08 ± 0.07,1.04 ± 0.059,0.988 ± 0.028,0.981 ± 0.021,0.989 ± 0.067
UniProt Q15084|Q15084-2|Q15084-3|Q15084-4|Q15084-5,0.949 ± 0.019,0.989 ± 0.021,0.9386 ± 0.0066,0.951 ± 0.032,0.92 ± 0.022,0.94 ± 0.047
CAND1 (UniProt Q86VP6),0.971 ± 0.024,0.947 ± 0.03,0.983 ± 0.035,1.01 ± 0.084,1.03 ± 0.044,0.992 ± 0.058

Target,NP40-soluble protein abundance (concentration: 1mM),NP40-soluble protein abundance (concentration: 2mM),NP40-soluble protein abundance (concentration: 4mM),NP40-soluble protein abundance (concentration: 6mM),NP40-soluble protein abundance (concentration: 8mM),NP40-soluble protein abundance (concentration: 10mM)
UniProt Q8N5M4|E9PKV8,0.932 ± 0.054,0.94 ± 0.03,0.91 ± 0.032,0.984 ± 0.064,0.961 ± 0.055,0.938 ± 0.071
PRPF4B (UniProt Q13523),1.02 ± 0.02,1.01 ± 0.048,1.1 ± 0.037,1.2 ± 0.032,1.26 ± 0.042,1.34 ± 0.067
PMVK (UniProt Q15126),0.948 ± 0.0098,0.931 ± 0.018,0.973 ± 0.045,1.04 ± 0.07,1.04 ± 0.061,1.02 ± 0.052
LEO1 (UniProt Q8WVC0),1.025 ± 0.006,1.04 ± 0.062,1.01 ± 0.029,1.02 ± 0.03,0.997 ± 0.016,1.02 ± 0.024
SYAP1 (UniProt Q96A49),1 ± 0.046,1.06 ± 0.077,0.952 ± 0.072,0.94 ± 0.021,0.94 ± 0.039,0.918 ± 0.08
UniProt Q5T011|Q5T011-5,0.882 ± 0.14,0.91 ± 0.071,0.912 ± 0.076,0.864 ± 0.16,0.809 ± 0.045,0.803 ± 0.056
URB2 (UniProt Q14146),0.971 ± 0.018,0.9722 ± 0.0054,0.988 ± 0.013,1.05 ± 0.018,1.07 ± 0.023,1.1 ± 0.055
UniProt Q8WUB8|Q8WUB8-2|Q8WUB8-3|S5FZ81,1.01 ± 0.045,1.04 ± 0.034,1.07 ± 0.023,1.11 ± 0.045,1.08 ± 0.051,1.15 ± 0.061
UniProt Q8TB61|Q8TB61-2|Q8TB61-3,0.968 ± 0.041,0.969 ± 0.045,0.965 ± 0.045,0.953 ± 0.034,0.951 ± 0.042,0.989 ± 0.019
GATAD2B (UniProt Q8WXI9),1.01 ± 0.014,1.06 ± 0.046,1.024 ± 0.0076,1.01 ± 0.049,0.994 ± 0.035,1.02 ± 0.03
USP34 (UniProt Q70CQ2),0.958 ± 0.032,0.925 ± 0.044,0.955 ± 0.026,0.885 ± 0.021,0.877 ± 0.033,0.873 ± 0.014
UniProt Q8TEQ0|Q8TEQ0-2,1.02 ± 0.035,1.03 ± 0.047,1.01 ± 0.029,0.98 ± 0.054,0.969 ± 0.017,0.953 ± 0.021
RHOT2 (UniProt Q8IXI1),1.02 ± 0.021,1 ± 0.073,1.02 ± 0.03,0.9999 ± 0.006,1.004 ± 0.01,1.02 ± 0.034
UniProt Q5EBL8|Q5EBL8-2,1 ± 0.011,1.02 ± 0.023,0.9905 ± 0.0052,1 ± 0.025,1.02 ± 0.03,1.017 ± 0.0054
EMG1 (UniProt Q92979),1.01 ± 0.03,1 ± 0.014,1.12 ± 0.087,1.19 ± 0.071,1.24 ± 0.096,1.26 ± 0.1
FAM117B (UniProt Q6P1L5),0.99 ± 0.022,1.07 ± 0.04,1.01 ± 0.025,1.005 ± 0.01,0.9688 ± 0.0059,1.01 ± 0.022
UniProt Q7L5Y1|Q7L5Y1-4|Q7L5Y1-5,0.992 ± 0.03,1 ± 0.016,1.007 ± 0.0081,0.99 ± 0.04,1.01 ± 0.013,0.996 ± 0.0075
MDC1 (UniProt Q14676),1.13 ± 0.032,1.31 ± 0.086,1.49 ± 0.12,1.86 ± 0.28,2.04 ± 0.41,2.34 ± 0.53
UniProt Q16611|Q16611-2,0.994 ± 0.035,0.952 ± 0.016,0.985 ± 0.043,0.96 ± 0.023,0.974 ± 0.032,0.932 ± 0.026
MTDH (UniProt Q86UE4),1.13 ± 0.046,1.3 ± 0.16,1.32 ± 0.073,1.46 ± 0.2,1.47 ± 0.17,1.58 ± 0.17

Target,NP40-soluble protein abundance (concentration: 1mM),NP40-soluble protein abundance (concentration: 2mM),NP40-soluble protein abundance (concentration: 4mM),NP40-soluble protein abundance (concentration: 6mM),NP40-soluble protein abundance (concentration: 8mM),NP40-soluble protein abundance (concentration: 10mM)
UniProt Q6P6C2|Q6P6C2-1,1.15 ± 0.065,1.17 ± 0.036,1.22 ± 0.07,1.24 ± 0.13,1.3 ± 0.13,1.33 ± 0.11
UniProt Q16630-2|Q16630,1.067 ± 0.004,1.12 ± 0.043,1.149 ± 0.0081,1.22 ± 0.025,1.3 ± 0.017,1.51 ± 0.045
UniProt Q86VP1-2|Q86VP1-4|B8ZZD4,0.977 ± 0.039,1.01 ± 0.026,0.963 ± 0.024,0.935 ± 0.038,0.925 ± 0.033,0.936 ± 0.031
UniProt Q15006,0.984 ± 0.018,0.9532 ± 0.0062,0.975 ± 0.044,0.989 ± 0.049,1.02 ± 0.028,1.02 ± 0.013
UniProt Q8TEX9|Q8TEX9-2,1.01 ± 0.026,0.974 ± 0.059,0.99 ± 0.017,0.9956 ± 0.0059,1.007 ± 0.0054,0.981 ± 0.025
EIF4EBP1 (UniProt Q13541),0.949 ± 0.016,1.032 ± 0.008,0.998 ± 0.1,0.9563 ± 0.0018,0.961 ± 0.059,0.96 ± 0.047
TMED4 (UniProt Q7Z7H5),1.017 ± 0.0076,0.973 ± 0.026,0.99 ± 0.032,1.02 ± 0.036,1.02 ± 0.025,1 ± 0.038
OVCA2 (UniProt Q8WZ82),1.01 ± 0.018,0.992 ± 0.052,1.01 ± 0.062,0.981 ± 0.018,1.01 ± 0.041,0.999 ± 0.03
UniProt Q13825|Q13825-2,0.995 ± 0.028,1.02 ± 0.025,1.04 ± 0.044,1.03 ± 0.015,1.04 ± 0.057,1.06 ± 0.025
HP1BP3 (UniProt Q5SSJ5),0.963 ± 0.042,1.06 ± 0.063,1.03 ± 0.065,1.16 ± 0.017,1.18 ± 0.069,1.39 ± 0.15
UniProt Q14156|Q14156-2,0.9764 ± 0.0041,0.961 ± 0.041,0.9737 ± 0.0064,0.952 ± 0.023,0.973 ± 0.015,0.953 ± 0.018
THOC2 (UniProt Q8NI27),1.36 ± 0.16,1.46 ± 0.2,1.63 ± 0.29,1.87 ± 0.53,2.02 ± 0.6,2.15 ± 0.77
UniProt Q14677|Q14677-2|Q14677-3,0.999 ± 0.026,1.03 ± 0.069,0.983 ± 0.052,1 ± 0.026,0.974 ± 0.03,1.03 ± 0.043
UniProt Q8IWI9|Q8IWI9-3|Q8IWI9-4,1.02 ± 0.023,1.01 ± 0.021,1.01 ± 0.047,0.953 ± 0.014,0.924 ± 0.029,0.944 ± 0.046
UniProt Q7Z7K6|Q7Z7K6-3,1.08 ± 0.068,1.153 ± 0.0086,1.3 ± 0.087,1.51 ± 0.12,1.72 ± 0.052,2.1 ± 0.13
UniProt Q8WWW0|Q8WWW0-2,0.9981 ± 0.0063,0.996 ± 0.033,1.02 ± 0.018,1.03 ± 0.039,1.02 ± 0.029,1.03 ± 0.052
GTF3C6 (UniProt Q969F1),1.04 ± 0.045,1.07 ± 0.042,1.04 ± 0.032,0.984 ± 0.018,0.99 ± 0.047,1.01 ± 0.035
SF3A1 (UniProt Q15459),1.02 ± 0.022,1.05 ± 0.05,1.02 ± 0.014,1.07 ± 0.031,1.07 ± 0.017,1.09 ± 0.031
TBRG4 (UniProt Q969Z0),0.984 ± 0.03,0.953 ± 0.033,0.955 ± 0.012,0.959 ± 0.028,0.941 ± 0.022,0.935 ± 0.054
UniProt Q8NBP0|Q8NBP0-2,0.998 ± 0.019,0.97 ± 0.025,0.9847 ± 0.0052,0.984 ± 0.025,0.992 ± 0.032,0.991 ± 0.027
